# In ChEMBL document CHEMBL4513216, “Probing the Open Global Health Chemical Diversity Library for Multistage-Active Starting Points for Next-Generation Antimalarials” (ACS Infect Dis, 2020):
# Among all 69,000 compounds or so, about 8,600 (12%) showed an effect of 50% or more. Many of the other results were omitted from the sample, so strong results are more common in it than they were.
# System: Plasmodium berghei
# Assay: Screen against P. berghei liver stage (PbLuc), transformed with Luciferase, at 10uM
# Format: functional, HepG2
# Conditions: tested at 10 uM
row,Structure (SMILES),INHIBITION
1,O=C(NCC1CCCO1)c1ccc(S(=O)(=O)NCCc2cn[nH]c2)cc1 (stereo not given),-17.5%
2,CCc1nnc2n1CCN(c1nc(C)cc(N(C)C)n1)C2,71.5%
3,CN(Cc1ccncc1)C(=O)[C@H]1CSCN1C(=O)OC(C)(C)C,-12.1%
4,Cc1ccc(C2(O)CCN(C(=O)c3sccc3S(N)(=O)=O)CC2)nc1,-11.3%
5,CNCc1ccc([C@@H]2CN(C(C)=O)C[C@H]2C(=O)N(C)C)cc1,35.55%
6,CCc1nnc2n1CCN(C(=O)c1ccccc1OCC1CC1)C2,7.21%
7,CN(CCC#N)C(=O)CN1CCCC1c1ccsc1 (stereo not given),10.5%
8,Cn1cc(CN2CCc3nc(-c4ccccn4)nc(O)c3C2)cn1,52.3%
9,Cc1c(CCC(=O)Nc2ccc(Cl)cn2)cnn1C,-23.4%
10,COc1ccc(CNC[C@H]2COCc3nc4cccnc4n32)cc1,6.55%
11,Cc1nn(-c2cc(Cl)cc(Cl)c2)c(C)c1CCC(=O)O,46.1%
12,CC(=O)Nc1ccc(CNC(=O)CNCc2sc(C)nc2C)cc1,55.5%
13,CCCn1cc(NC(=O)Nc2ccc(F)c(C(=O)NC)c2)cn1,11.3%
14,CN(Cc1ccc(C(N)=O)cc1)c1ccc(C(F)(F)F)cn1,1.79%
15,CCNC(=O)[C@@H]1C[C@H](N)CN1C(=O)CCc1ccc(C)c(C)c1,30.9%
16,O=C(N[C@@H]1CN(Cc2ccc(F)cc2)C[C@H]1O)c1cscn1,10%
17,CCS(=O)(=O)N1C[C@@H](Oc2ccccn2)[C@H]2OCCC[C@H]21,-14.4%
18,CCCc1cc(=O)[nH]c(-n2nc(-c3cccs3)cc2N)n1,83.8%
19,CCS(=O)(=O)c1ccc2oc([C@H]3CCN(Cc4cccnc4)C3)nc2c1,19.8%
20,CC(C)CN1C[C@@H]2C[C@H](C(=O)NCc3cccnc3)[C@H](C1)O2,58.5%
21,Cn1ncc2c1NC(=O)CC2c1ccc(Cl)cc1Cl (stereo not given),34%
22,C=Cn1ncc(CN2C[C@@H]3CCCN3C[C@@H]2Cc2ccccc2)c1C,50%
23,Cc1ccc(CN2Cc3c(C(=O)N4CCN(C)CC4)nn(C)c3C2)s1,3.25%
24,O=C(NCc1ccc2c(c1)CCCO2)c1ccc(C2CCNC2)cc1 (stereo not given),50.4%
25,COc1ccccc1OCC(=O)NCC(C)(O)C1CC1 (stereo not given),-3.51%
26,Cc1nc(C)n(CC2CCCN(CCC(=O)N3CCOCC3)C2)n1 (stereo not given),-2.19%
27,CC(=O)N1N=C(c2ccccc2)OC1C(=O)NCCOc1ccccc1 (stereo not given),-12.2%
28,Cc1cnc(-c2nc(C3CCN(C(=O)Cc4ccsc4)CC3)no2)cn1,2.71%
29,CCC(NC(=O)c1ccoc1)c1ccccc1OCC(=O)N1CCCC1 (stereo not given),29.05%
30,c1csc(CN2CCOCC3(CCN(C4CCOCC4)C3)C2)c1 (stereo not given),11.6%
